Experiment [1] can be described thus: qHTS assay to identify small molecule agonists of the estrogen receptor alpha (ER-alpha) signaling pathway in the presence of an antagonist - cell viability counter screen (AID 1259386).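 Further: series mostly up to about 92 µM; cells exposed to compounds for 22 h at 37 °C before the viability read; nearly all actives have a fitted effect of over 30% in size.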 The essentials:
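Fluorescent CellTiter-Fluor viability signal from VM7Luc4E2 cells, with the reagent added during the final hour of a 22hr compound exposure at 37C in the presence of 10.0nM ICI-182,780.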
On the technique in general: qHTS replaces the single test concentration by a dilution series.

For experiment [2], the target named is Progesterone receptor (Homo sapiens) (UniProt P06401). As to the kind of experiment: qHTS assay to identify small molecule agonists of the progesterone receptor (PR) signaling pathway (AID 1346784; calls by dose curve; further: nearly all actives have a fitted effect of over 30% in size; further: potency means the concentration at half of the fitted maximal effect). The method in brief:
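PR-UAS-bla HEK 293T cells carrying a UAS-driven beta-lactamase reporter were seeded in medium with 2% charcoal-stripped FBS, preincubated 6 hr at 37C, then exposed to compounds in DMSO for 16 hr; agonism was read by LiveBLAzer B/G FRET fluorescence.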

The target is the same in experiment [3]. As to the kind of experiment: qHTS assay to identify small molecule antagonists of the progesterone receptor (PR) signaling pathway (AID 1346795; active means well fitted inhibition curve with a large enough effect in the signal ratio in the repeat runs, not every such curve was filed as active; the % refers to the signal ratio). The method in brief:
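PR-UAS-bla HEK293T cells carrying a UAS-driven beta-lactamase reporter were plated in medium with 2% charcoal-stripped FBS and rested 6 hr at 37C. Compounds were added with 1 nM R5020 (final) for 16 hr, then FRET substrate loaded 2 hr at room temperature.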

Experiment [4] is described as follows: qHTS assay to identify small molecule antagonists of the progesterone receptor (PR) signaling pathway - cell viability counter screen (AID 1346798). Further: series mostly up to about 92 µM; nearly all actives have a fitted effect of over 50% in size. The essentials:
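PR-UAS-bla HEK293T cells in medium with 2% charcoal-stripped FBS were treated with compounds plus R5020 for 16 hr at 37C. Cell viability was then read by CellTiter-Glo luminescence after 30 min at room temperature in the same wells.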

Experiment [5] in a line: qHTS assay to identify small molecule agonists of the progesterone receptor (PR) signaling pathway - cell viability counter screen (AID 1346799; calls by dose curve; further: nearly all actives have a fitted effect of over 45% in size). The essentials: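 PR-UAS-bla HEK293T cells, 3,000 per well in medium with 2% charcoal-stripped FBS, were preincubated 6 hr at 37C, then exposed to compounds for 16 hr; viability was read as CellTiter-Glo luminescence after 30 min at room temperature.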

Experiment [6] in a line: qHTS assay to identify small molecule antagonists of the TGF-beta/Smad signaling pathway - cell viability counter screen (AID 1346824). Further: nearly all actives have a fitted effect of over 50% in size. The essentials: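 SBE-bla HEK 293T cells, incubated overnight, then compound plus 0.25 ng/mL TGF-beta1 (stock added) for 5 hr at 37 C. Viability was read in the same wells by CellTiter-Glo luminescence after 30 min at room temperature.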

Experiment [7] is described as follows: qHTS assay to identify small molecule agonists of the TGF-beta/Smad signaling pathway - cell viability counter screen (AID 1346829). Further: top concentration of the series differs between compounds; nearly all actives have a fitted effect of over 45% in size. The essentials:
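HEK 293T SBE-bla line, 5 hr compound exposure at 37 C, multiplexed CellTiter-Glo viability read by luminescence.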

The nature of experiment [8]: qHTS assay to identify small molecule agonists of the TGF-beta/Smad signaling pathway (AID 1346859; active means well fitted activation curve with a large enough effect in the signal ratio in the repeat runs, not every such curve was filed as active; the % refers to the signal ratio; further: series mostly up to about 77 µM). The essentials:
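HEK 293T cells stably carrying a beta-lactamase reporter driven by the Smad binding element were seeded overnight, exposed to DMSO-dissolved compounds for 5 hr at 37 C, 5% CO2, then loaded with FRET substrate for 2 hr at room temperature.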

The target in experiment [9] is Thyrotropin-releasing hormone receptor (Homo sapiens) (UniProt P34981). As to the kind of experiment: qHTS assay to identify small molecule antagonists of the thyrotropin-releasing hormone receptor (TRHR) signaling pathway (AID 1346877; active means well fitted inhibition curve with a large enough effect in the repeat runs, not every such curve was filed as active; further: series mostly up to about 51 µM). The essentials: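 In this cell-based calcium flux format, HEK293 cells expressing TRHR received test compound for 5 min before the agonist TRH (1 nM final). Dye loading lasted 2 h at 37 °C.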
Sequence of Thyrotropin-releasing hormone receptor (Homo sapiens) (P34981 whole entry, looked up): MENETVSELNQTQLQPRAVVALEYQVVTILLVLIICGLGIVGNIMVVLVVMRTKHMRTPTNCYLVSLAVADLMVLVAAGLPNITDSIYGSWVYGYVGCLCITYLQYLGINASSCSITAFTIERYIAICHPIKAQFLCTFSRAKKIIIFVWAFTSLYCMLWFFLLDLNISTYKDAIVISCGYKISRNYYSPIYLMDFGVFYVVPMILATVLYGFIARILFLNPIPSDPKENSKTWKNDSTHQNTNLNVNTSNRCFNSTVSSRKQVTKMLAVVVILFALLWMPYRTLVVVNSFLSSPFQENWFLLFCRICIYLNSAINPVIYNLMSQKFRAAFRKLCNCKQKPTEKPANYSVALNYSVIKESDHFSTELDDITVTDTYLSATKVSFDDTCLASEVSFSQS

For experiment [10] the target is unchanged. As to the kind of experiment: qHTS assay to identify small molecule agonists of the thyrotropin-releasing hormone receptor (TRHR) signaling pathway (AID 1346891; calls by dose curve; further: series mostly up to about 58 µM). The essentials: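 TRHR-expressing HEK293 cells were plated 18 h at 37 °C/5% CO2, loaded with calcium dye 2 h at 37 °C, then given compound in DMSO; fluorescence was read kinetically for 3 min at 1 s intervals.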

A short description of experiment [11]: Human pregnane X receptor (PXR) small molecule agonists, qHTS cell viability counter screen (AID 1346977). Further: nearly all actives have a fitted effect of over 50% in size. The method in brief:
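PXR-Luc HepG2 cells in medium with 5% charcoal-stripped FBS were pre-incubated 5hr, then exposed to compounds for 24hr at 37C. Viability was read in the same wells by CellTiter-Fluor fluorescence, reagent added after 23hr with a 1hr incubation.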

The nature of experiment [12]: Caspase-3/7 induction in HepG2 cells by small molecules, qHTS assay (AID 1346978). Further: nearly all actives have a fitted effect of over 15% in size. The method in brief:
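Wild-type HepG2 cells, 2,000/well, settled 5 hr at 37 C and 5% CO2, then compound-treated for 17 hr; caspase-3/7 activity read by luminescent Caspase-Glo 3/7 after 30 min at room temperature.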

Experiment [13] can be described thus: Caspase-3/7 induction in CHO-K1 cells by small molecules, qHTS assay (AID 1346980). Further: nearly all actives have a fitted effect of over 15% in size. The essentials: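 Wild-type CHO-K1 cells exposed to compounds for 17hr at 37 C, 5% CO2. Caspase-3/7 activity then measured by Caspase-Glo 3/7 luminescence after 30min at room temperature.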
The target in experiment [14] is Nuclear receptor subfamily 1 group I member 2 (Homo sapiens) (UniProt O75469). As to the kind of experiment: Human pregnane X receptor (PXR) small molecule agonists, qHTS assay (AID 1346982). Further: nearly all actives have a fitted effect of over 35% in size. Further: potency means the concentration at half of the fitted maximal effect. The method in brief: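 Luminescence (ONE-Glo, 30 min RT) after 24 hr compound exposure of PXR-Luc HepG2 cells; cells rested 5 hr post-plating in 5% charcoal-stripped FBS medium.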
Sequence of Nuclear receptor subfamily 1 group I member 2 (Homo sapiens) (O75469 whole entry, looked up): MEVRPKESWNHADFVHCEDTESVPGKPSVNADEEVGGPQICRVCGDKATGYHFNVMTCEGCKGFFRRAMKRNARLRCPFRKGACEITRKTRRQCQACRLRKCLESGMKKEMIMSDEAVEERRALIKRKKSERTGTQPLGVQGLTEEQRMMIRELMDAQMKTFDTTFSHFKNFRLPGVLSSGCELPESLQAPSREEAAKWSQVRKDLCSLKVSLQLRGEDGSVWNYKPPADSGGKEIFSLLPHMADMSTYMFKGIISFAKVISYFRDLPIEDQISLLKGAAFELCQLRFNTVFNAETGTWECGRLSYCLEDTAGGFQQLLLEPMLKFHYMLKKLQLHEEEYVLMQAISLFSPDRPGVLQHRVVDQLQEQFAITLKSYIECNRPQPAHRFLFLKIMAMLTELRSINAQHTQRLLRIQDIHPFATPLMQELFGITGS

Experiment [15] addresses Nuclear receptor subfamily 1 group I member 2 (Rattus norvegicus) (UniProt Q9R1A7). Description: Rat pregnane X receptor (rPXR) activation by small molecules, qHTS assay (AID 1346983). Further: nearly all actives have a fitted effect of over 20% in size. The note with it: rPXR luciferase reporter cells, One-Glo luminescence, 24 h; stronger effect = higher value. The essentials:
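Cell-based rPXR activation assay: rPXR cells, 2,000 per well, rested 5hr at 37 C, then exposed to compounds in DMSO for 24 hr at 37 C. Luciferase activity read by One-Glo luminescence after 30 min at room temperature.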

Experiment [16] concerns the target Nuclear receptor subfamily 1 group I member 2 (Homo sapiens) (UniProt O75469). Description: CYP3A4 induction through human pregnane X receptor (PXR) by small molecules, qHTS assay (AID 1346984). Further: nearly all actives have a fitted effect of over 40% in size. The essentials:
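DPX-2 reporter cells; 24h cpd, 37C; Luciferin-IPA 3uM final x3h; One-Glo 30 min RT; lumi read.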

For experiment [17] the target is unchanged. As to the kind of experiment: Human pregnane X receptor (PXR) activation by small molecules, qHTS assay (AID 1346985). Further: nearly all actives have a fitted effect of over 40% in size. The essentials: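 DPX-2 cells (HepG2 co-transfected with a PXR response element and a CYP3A4-promoter luciferase construct) were seeded at 2,000 per well, rested 5 hr at 37C, then exposed to DMSO-dissolved compounds for 24 hr. Activation was read as luciferase luminescence.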

Experiment [18] addresses Acetylcholinesterase (Homo sapiens) (UniProt P22303). As to the kind of experiment: Acetylcholinesterase (AChE) small molecule antagonists: colormetric cell-based qHTS assay (AID 1347395; calls by dose curve; further: nearly all actives have a fitted effect of over 30% in size; further: potency means the concentration at half of the fitted maximal effect). The method in brief: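 SH-SY5Y cells, plated overnight at 37 C, were exposed to compounds for 30 min at 37 C and 5% CO2. Acetylthiocholine plus DTNB was then added, and thiocholine from endogenous AChE was quantified colorimetrically after 90 min at 37 C.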

Experiment [19] in a line: Caspase-3/7 induction in CHO-K1 cells by small molecules, qHTS cell viability counter screen (AID 1346979). Further: nearly all actives have a fitted effect of over 35% in size. The method in brief:
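Wild-type CHO-K1 cells were seeded at 1,500 per well, rested 5hr at 37 C, then exposed to compounds in DMSO. After 16hr, CellTiter-Fluor reagent was added and fluorescence read 1hr later as the viability measure.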

A short description of experiment [20]: Caspase-3/7 induction in HepG2 cells by small molecules, qHTS cell viability counter screen (AID 1346981). Further: series mostly up to about 92 µM; nearly all actives have a fitted effect of over 30% in size. The essentials:
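Counter screen for cytotoxicity: HepG2 exposed 16 hr to compounds, then CellTiter-Fluor viability signal (fluorescence, 1 hr reagent incubation).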

Structures are written as SMILES. Results filed as inconclusive are left out. A structure can be active in one record and inactive in another. The source made the active and inactive calls. Unless noted, the call rests on the fitted dose curve; in most records, active means well fitted curve in the direction sought with a large enough effect in the repeat runs; inconclusive means weak or mixed curves; inactive means no such curve, though single readings can be large; an effect the other way counts as inactive or inconclusive.

Experimental findings from PubChem BioAssay (Tox21) are described below.
On the % scale 0 is the no-effect control and ±100 the full control effect.

Sequence of Progesterone receptor (Homo sapiens) (P06401 whole entry, looked up): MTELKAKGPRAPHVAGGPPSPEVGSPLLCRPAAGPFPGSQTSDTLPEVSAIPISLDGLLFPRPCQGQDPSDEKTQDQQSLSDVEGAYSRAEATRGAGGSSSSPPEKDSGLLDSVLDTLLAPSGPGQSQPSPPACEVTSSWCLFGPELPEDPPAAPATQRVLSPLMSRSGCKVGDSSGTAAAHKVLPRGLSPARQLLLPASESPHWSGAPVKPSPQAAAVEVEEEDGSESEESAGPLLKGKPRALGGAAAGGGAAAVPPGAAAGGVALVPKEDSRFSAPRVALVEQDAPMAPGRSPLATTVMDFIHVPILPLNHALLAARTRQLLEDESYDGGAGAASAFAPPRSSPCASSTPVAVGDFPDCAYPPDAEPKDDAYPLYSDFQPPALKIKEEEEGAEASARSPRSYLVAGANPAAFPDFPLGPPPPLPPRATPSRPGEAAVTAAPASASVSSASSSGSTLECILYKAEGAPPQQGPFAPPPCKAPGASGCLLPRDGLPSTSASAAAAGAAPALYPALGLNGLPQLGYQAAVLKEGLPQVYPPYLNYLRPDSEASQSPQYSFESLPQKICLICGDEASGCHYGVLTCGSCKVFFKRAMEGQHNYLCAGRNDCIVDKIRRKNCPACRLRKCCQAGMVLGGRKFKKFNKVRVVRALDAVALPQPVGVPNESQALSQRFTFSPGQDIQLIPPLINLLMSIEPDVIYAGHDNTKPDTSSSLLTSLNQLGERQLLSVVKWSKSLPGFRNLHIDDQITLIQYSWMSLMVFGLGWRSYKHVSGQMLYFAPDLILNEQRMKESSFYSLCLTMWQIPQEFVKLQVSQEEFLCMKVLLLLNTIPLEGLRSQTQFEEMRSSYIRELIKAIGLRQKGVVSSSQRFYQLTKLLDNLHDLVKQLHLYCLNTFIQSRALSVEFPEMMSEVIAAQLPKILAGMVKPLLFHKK
Sequence of Nuclear receptor subfamily 1 group I member 2 (Rattus norvegicus) (Q9R1A7 whole entry, looked up): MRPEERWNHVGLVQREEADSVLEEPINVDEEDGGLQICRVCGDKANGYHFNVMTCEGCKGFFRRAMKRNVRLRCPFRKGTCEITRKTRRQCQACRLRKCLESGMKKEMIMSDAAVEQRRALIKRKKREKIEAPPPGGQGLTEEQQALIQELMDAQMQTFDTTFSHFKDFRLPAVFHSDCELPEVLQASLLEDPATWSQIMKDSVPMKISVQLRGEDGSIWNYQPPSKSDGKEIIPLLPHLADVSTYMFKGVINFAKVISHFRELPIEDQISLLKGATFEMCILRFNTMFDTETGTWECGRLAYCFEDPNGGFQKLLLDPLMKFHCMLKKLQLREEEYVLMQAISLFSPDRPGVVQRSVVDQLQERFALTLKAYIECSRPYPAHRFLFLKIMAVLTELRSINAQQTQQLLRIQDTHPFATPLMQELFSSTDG
Sequence of Acetylcholinesterase (Homo sapiens) (P22303 whole entry, looked up): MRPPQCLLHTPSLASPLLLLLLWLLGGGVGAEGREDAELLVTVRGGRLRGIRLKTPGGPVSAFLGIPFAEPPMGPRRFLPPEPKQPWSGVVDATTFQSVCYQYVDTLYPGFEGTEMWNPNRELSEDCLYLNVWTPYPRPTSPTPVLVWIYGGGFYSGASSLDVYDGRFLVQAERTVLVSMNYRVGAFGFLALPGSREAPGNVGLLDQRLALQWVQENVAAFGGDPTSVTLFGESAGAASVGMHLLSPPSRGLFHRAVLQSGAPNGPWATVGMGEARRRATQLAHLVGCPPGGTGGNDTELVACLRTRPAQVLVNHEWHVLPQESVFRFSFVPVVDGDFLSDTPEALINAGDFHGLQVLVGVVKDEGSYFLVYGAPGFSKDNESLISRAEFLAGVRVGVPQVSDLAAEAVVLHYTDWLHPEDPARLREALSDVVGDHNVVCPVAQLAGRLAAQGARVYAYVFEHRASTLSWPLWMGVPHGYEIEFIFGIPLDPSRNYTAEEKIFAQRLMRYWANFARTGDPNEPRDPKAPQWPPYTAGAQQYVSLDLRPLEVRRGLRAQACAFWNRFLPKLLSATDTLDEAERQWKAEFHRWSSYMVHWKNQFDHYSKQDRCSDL

For the compound `CCOC(=O)CC(SP(=S)(OC)OC)C(=O)OCC` (configuration not stated), the Potency result in experiment [1], in [3], in [4], in experiment [5], in [7] and in [9] was “inactive” throughout. Also, the Potency entry in experiment [11], in experiment [16] and in experiment [17] was “inactive” each time. Also, the Potency in [2] was 1.37 µM (active) and inactive; in [14], 12.2 µM (active) and inactive; in [18] it was 62.1 µM (active) and inactive. The compound was classed as inactive in experiment [6], in experiment [8], in experiment [10], in [12] and in experiment [13]. In addition, the max activation in experiment [15] was 0.377% (inactive).
With `O=C(Cl)OCc1ccccc1`, the Potency result in experiment [1], in [2], in experiment [3], in experiment [4], in experiment [5] and in experiment [7] was “inactive” each time. The Potency result in [9], in [11], in experiment [19], in experiment [14] and in experiment [18] was “inactive” in each case. For the same compound, the result in experiment [6], in [8], in experiment [10] and in [12] was inactive.
In the case of `CCCN1CCC[C@@H]2Cc3[nH]ncc3C[C@H]21`, the Potency entry in experiment [1], in experiment [2], in experiment [3], in experiment [4], in experiment [5] and in experiment [7] was “inactive” throughout. Also, the Potency result in experiment [9], in [11], in experiment [19] and in experiment [20] was “inactive” each time. The compound was classed as inactive in [6], in experiment [8], in experiment [10], in [12] and in experiment [13]. The Potency in [18] is 27.5 µM (active).
In the case of `CC(C)(C)C(=O)C(Cl)Cl`, the Potency result in [1], in experiment [2], in [3], in experiment [4], in [5] and in [9] was “inactive” in each case. In addition, the Potency entry in [19], in experiment [20], in [14] and in experiment [18] was “inactive” throughout. Further, the compound was classed as inactive in experiment [6], in experiment [8], in experiment [10], in [12] and in [13].
In the case of `Clc1cc2c(cc1Cl)Oc1cc(Cl)c(Cl)cc1O2`, the activity change, negative = cytotoxicity was 0.532% [at 0.349 µM] (inactive) in experiment [1]; -11.1% [at 0.348 µM] (inactive) in [4]; 4.69% [at 0.349 µM] (inactive) in experiment [5]; -5.16% [at 0.349 µM] (inactive) in experiment [11]; 8.13% [at 0.349 µM] (inactive) in experiment [19]; -3.38% [at 0.349 µM] (inactive) in experiment [20]. Further, the activation is 2.35% [at 0.349 µM] (inactive) in experiment [2], 2% [at 0.29 µM] (inactive) in experiment [8], -0.214% [at 0.218 µM] (inactive) in [10] and -4.83% [at 0.349 µM] (inactive) in [14]. In [3], the activity change, negative = inhibition was 5.7% [at 0.348 µM] (inactive). In experiment [6], the viability change, negative = cytotoxic was -2.55% [at 0.29 µM] (inactive). In addition, the activity, negative = inhibition in experiment [9] was 2.75% [at 0.194 µM] (inactive); in experiment [18], -1.29% [at 0.435 µM] (inactive). The caspase activation in experiment [12] is 2.22% [at 0.349 µM] (inactive). Besides, in experiment [13], the caspase-3/7 activation is 0.0442% [at 0.349 µM] (inactive).
As to `CC[C@@H](CO)NC(=O)[C@@H]1C=C2c3cccc4c3c(cn4C)C[C@H]2N(C)C1`, the Potency entry in experiment [1], in [2], in [3], in [4], in [5] and in experiment [7] was “inactive” each time. Besides, the Potency entry in [9], in [19], in experiment [20], in experiment [16] and in experiment [17] was “inactive” each time. Also, the compound was classed as inactive in experiment [6], in experiment [8], in [10], in experiment [12] and in experiment [13]. In addition, the max activation in experiment [15] is 4.36% (inactive). Moreover, the Potency in experiment [18] was 2.45 µM (active).
`COP(=O)(O)OC`: the Potency result in experiment [1], in [2], in [3], in experiment [4], in experiment [5] and in experiment [7] was “inactive” each time. The Potency result in experiment [9], in experiment [19], in experiment [20], in experiment [14] and in [18] was “inactive” each time. Further, the call in [6], in experiment [8], in experiment [10], in experiment [12] and in experiment [13] was inactive.
In the case of `ClC1=C(Cl)C2(Cl)C(CBr)CC1(Cl)C2(Cl)Cl` (configuration not stated), the Potency result in experiment [1], in experiment [2], in experiment [3], in [4], in experiment [7] and in experiment [9] was “inactive” throughout. For the same compound, the Potency result in experiment [11], in experiment [19], in experiment [16], in experiment [17] and in experiment [18] was “inactive” in each case. Also, the outcome in [6], in experiment [8], in experiment [10], in [12] and in [13] was inactive. The Potency in experiment [14] is 48.6 µM (active) and inactive. For the same compound, the max activation in [15] is 0.545% (inactive).
